Seven sequences from the supplement of paper PMC6555819 can be followed below.

What all share (assay): PBM binding z-score (relative to random genomic background probes); higher = stronger binding; sequences stand for … in GC…GCGATTGACAGCGTAGAATGAAGG
Test [1] concerns PPARg:RXRa DBDmut IVT, anti-RXR (DBD mutation: RXRa K156A/R161A, NR concentration 270 nM, RXRa partner concentration 90 nM). A digest of the protocol: (§1)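 Custom Agilent 4×180K protein-binding microarrays carried double-stranded probes. Their 34-nt variable regions held direct-repeat seeds, single-nucleotide variants, half-site ablations and random human genomic background sequences. Arrays were incubated 1 h with ligand-free nuclear receptor dimers in PBS pH 7.4, 2% milk, 0.02% Triton X-100, 1 mM DTT, 0.2 mg/mL BSA and 0.4 mg/ml salmon testes DNA. Antibodies against each partner (one per run) detected binding, and scanned fluorescence was regression-normalized. Binding z-scores use random background probes as reference.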

For test [2], the system named is PPARg:RXRa IVT, anti-PPARg (NR concentration 270 nM, RXRa partner concentration 90 nM). In outline:
as §1

Test [3] has as its system PPARg DBDmut:RXRa IVT, anti-PPARg (DBD mutation: PPARg1 K132A/R137A, NR concentration 270 nM, RXRa partner concentration 90 nM). In outline:
as §1

The subject of test [4] is PPARg DBDmut IVT, anti-PPARg (DBD mutation: PPARg1 K132A/R137A, NR concentration 270 nM). A digest of the protocol: as §1
Test [5] has as its system PPARg homodimer (NR concentration 180 nM). A digest of the protocol:
as §1

Test [6] relates to PXR:RXRa (NR concentration 270 nM, RXRa partner concentration 90 nM). A digest of the protocol:
as §1

Test [7] concerns PXR homodimer (NR concentration 270 nM). In outline: as §1
Test [8] deals with RARa:RXR (NR concentration 270 nM, RXRa partner concentration 90 nM). A digest of the protocol:
as §1

Test [9] concerns RARa homodimer (NR concentration 270 nM). In outline:
as §1

Test [10] concerns RARb:RXRa (NR concentration 270 nM, RXRa partner concentration 90 nM). A digest of the protocol:
as §1

For test [11], the system named is RARb homodimer (NR concentration 270 nM). A digest of the protocol: as §1
The subject of test [12] is RARg:RXRa (NR concentration 270 nM, RXRa partner concentration 90 nM). In outline: as §1
Test [13] concerns RARg homodimer (NR concentration 270 nM). A digest of the protocol: as §1
In test [14] the test system is RXRa DBDmut IVT, anti-RXR (DBD mutation: RXRa K156A/R161A, NR concentration 90 nM). A digest of the protocol:
as §1

Test [15] relates to RXRa homodimer (NR concentration 180 nM). A digest of the protocol:
as §1

Test [16] concerns THRa:RXRa (NR concentration 90 nM, RXRa partner concentration 90 nM). A digest of the protocol:
as §1

Test [17] has as its system THRa homodimer (NR concentration 90 nM). In outline:
as §1

In test [18] the test system is VDR homodimer (NR concentration 270 nM). In outline: as §1

CGAACGAGGGCATGAGTTGATAGCGAATGCCGAT: the PBM binding z-score in test [1] is 3.22; in test [2], 2.24; in test [3] it was -0.216; in test [4], -0.415; in [5], 0.483; in [6], 0.461. The PBM binding z-score was -0.235 in [7]; 0.351 in test [8]; -0.349 in test [9]; 1.97 in test [10]; 0.689 in test [11]; 1.25 in test [12]. The PBM binding z-score in test [13] is 1.69; in test [14], 2.41; in test [15] it was 1.09; in test [16], 1.09; in [17], -0.229; in [18] it was 1.5.

Regarding CCGACTGGGGCAAAGGTTACCATCCTCAGTACGA, the PBM binding z-score in test [1] was 4.64; in test [2], 5.59; in test [3], -0.502; in test [4], -0.948; in [5] it was 1.17; in test [6] it was 2.56. In addition, the PBM binding z-score is -0.625 in [7]; 4.05 in test [8]; -0.46 in test [9]; 2.39 in test [10]; 2.19 in [11]; 3.56 in [12]. In addition, the PBM binding z-score was 1.56 in test [13]; -0.109 in [14]; 4.04 in test [15]; 1.77 in test [16]; -0.0864 in test [17]; -0.138 in [18].

CCTACTGGGCCAAAGGTCATTGAGTCCAATGCTC: the PBM binding z-score in test [1] was 5.06; in test [2] it was 6.83; in [3], 0.176; in test [4] it was -0.111; in test [5], 2.47; in test [6] it was 6.16. Further, the PBM binding z-score in test [7] is 12.7; in test [8], 5.99; in test [9], 1.14; in [10], 4.71; in [11], 4.88; in test [12], 5.8. Moreover, the PBM binding z-score in [13] was determined as 4.63; in [14], 1.78; in test [15], 6.07; in test [16], 3.57; in [17], 0.746; in test [18], 4.9.

Regarding GATGCTAGGTCAGGTTGGTCAGCTAACGGGTACG, the PBM binding z-score is 1.91 in [1]; 2.23 in test [2]; -0.346 in test [3]; -0.425 in test [4]; 1.67 in test [5]; 0.452 in test [6]. Further, the PBM binding z-score was 0.0675 in [7]; 0.755 in test [8]; -0.108 in test [9]; 3.46 in test [10]; 3.1 in test [11]; 2.37 in test [12]. In addition, the PBM binding z-score in test [13] amounted to 3.92; in test [14], 0.468; in test [15], 1.16; in test [16] it was 1.92; in test [17] it was 0.898; in [18] it was 0.958.

With GCTAGTAGTTGAAAGGGCAACCGAATGATTCTCG, the PBM binding z-score is 0.195 in test [1]; 1.26 in test [2]; -0.638 in test [3]; -0.335 in test [4]; 1.55 in test [5]; 0.658 in [6]. The PBM binding z-score in test [7] was -0.0187; in test [8], 1.47; in [9] it was -1.01; in [10], 1.88; in test [11], 1.73; in test [12], 1.22. The PBM binding z-score was 0.96 in [13]; 0.488 in test [14]; 1.47 in test [15]; 0.474 in [16]; -0.735 in test [17]; -0.34 in [18].

For the sequence CCGACTGGGGCATAAGGGTACCATAAGCCAGCCC, the PBM binding z-score in test [1] is 1.55; in [2] it was 1.97; in test [3] it was -1.37; in [4], -1.11; in test [5], -0.201; in test [6] it was -0.472. For the same sequence, the PBM binding z-score was -0.387 in test [7]; -0.246 in test [8]; -0.606 in test [9]; 0.641 in test [10]; 0.3 in test [11]; 0.401 in [12]. The PBM binding z-score in test [13] is 0.239; in test [14], -0.871; in [15], 0.269; in test [16] it was -0.0868; in test [17] it was -0.457; in [18] it was -0.543.

In the case of AGAATGATGTTACCAAAGATCAGGGAAACGCTTG, the PBM binding z-score in test [1] was -0.0632; in test [2], 0.0152; in test [3] it was 0.508; in test [4], 0.116; in test [5], -0.153; in [6] it was -0.39. For the same sequence, the PBM binding z-score in test [7] is -0.411; in test [8], 0.018; in test [9], 0.147; in test [10], -0.129; in test [11], -0.737; in test [12], 0.0194. For the same sequence, the PBM binding z-score was 0.432 in [13]; -0.312 in test [14]; 0.387 in test [15]; -0.115 in test [16]; -0.58 in [17]; -0.437 in test [18].
